Measured values published in PubChem BioAssay AID1159580 (chemical genetic matrix, 2015).
Out of some 5,500 compounds screened, about 2,000 (36%) were called active. Inconclusive results (about 18%) are left out. Rule as the data show it: active = normalized growth mostly below about 0.91 (no sharp cut-off); inconclusive = no clear call, values can overlap the other calls; inactive = mostly above about 0.92. The list shows a part of the results.

Experiment: chemical genetic growth profiling, strain panel (AID 1159580);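 also: tested at 20 µM; growth read once vehicle control cultures reached saturation at 30 °C; 1 = growth at the plate median or of vehicle wells; lower values mean less growth of the strain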
Conditions: S. cerevisiae deletion strains, growth OD

Measured: normalized growth

CCCCCC[C@@H]([C@@H](C)O)n1cnc2c(N)ncnc21
inactive: locus YAL040C, strain CLN3, active compounds read low 1.02 | locus YCL061C, strain MRC1 (second series), active compounds read low 1 | locus YDR150W, strain NUM1, active compounds read low 1.01 | locus YDR363W, strain ESC2, active compounds read low 1 | locus YER002W, strain NOP16, active compounds read low 1.01 | locus YGR229C, strain SMI1, active compounds read low 0.945 | locus YJR075W, strain HOC1, active compounds read low 0.99 | locus YMR263W, strain SAP30, active compounds read low 1 | locus YNL128W, strain TEP1, active compounds read low 0.992 | locus YNL175C, strain NOP13, active compounds read low 1.02 | locus YNL197C, strain WHI3, active compounds read low 1.01 | locus YNL224C, strain SQS1, active compounds read low 0.992 | locus YOR083W, strain WHI5 (second series), active compounds read low 1.06 | locus YPL241C, strain CIN2, active compounds read low 1

O=C(CSCc1nc(-c2ccc(Cl)cc2)cs1)N/N=C\c1cccs1
inactive: locus YAR019C, strain CDC15, active compounds read low 0.984 | locus YBL105C, strain PKC1, active compounds read low 0.97 | locus YBR135W, strain CKS1, active compounds read low 0.969 | locus YBR136W, strain MEC1, active compounds read low 0.972 | locus YBR160W, strain CDC28, active compounds read low 0.969 | locus YDL017W, strain CDC7, active compounds read low 0.97 | locus YDL028C, strain MPS1, active compounds read low 0.973 | locus YDL101C, strain DUN1, active compounds read low 0.978 | locus YDL108W, strain KIN28, active compounds read low 0.975 | locus YDL132W, strain cdc53, active compounds read low 0.966 | locus YDL214C, strain PRR2, active compounds read low 0.91 | locus YDR052C, strain DBF4, active compounds read low 0.98 | locus YDR054C, strain cdc34, active compounds read low 0.97 | locus YDR226W, strain ADK1, active compounds read low 0.972 | locus YDR477W, strain SNF1, active compounds read low 0.953 | locus YER123W, strain YCK3, active compounds read low 0.908 | locus YER133W, strain GLC7, active compounds read low 0.946 | locus YFL009W, strain cdc4, active compounds read low 0.971 | locus YFL029C, strain CAK1, active compounds read low 0.973 | locus YFR003C, strain YPI1, active compounds read low 0.962 | locus YFR019W, strain FAB1, active compounds read low 0.929 | locus YFR028C, strain CDC14, active compounds read low 0.963 | locus YGR040W, strain KSS1, active compounds read low 0.935 | locus YGR052W, strain FMP48, active compounds read low 0.948 | locus YGR092W, strain DBF2, active compounds read low 0.98 | locus YHR030C, strain SLT2, active compounds read low 1.01 | locus YHR079C, strain IRE1, active compounds read low 1.03 | locus YHR082C, strain KSP1, active compounds read low 0.998 | locus YHR205W, strain SCH9, active compounds read low 0.935 | locus YIL147C, strain SLN1, active compounds read low 0.975 | locus YJL095W, strain BCK1, active compounds read low 0.936 | locus YJL128C, strain PBS2, active compounds read low 0.924 | locus YJL157C, strain FAR1, active compounds read low 0.95 | locus YJR016C, strain ILV3, active compounds read low 0.974 | locus YJR066W, strain TOR1 (second series), active compounds read low 0.951 | locus YJR066W, strain TOR1, active compounds read low 1.02 | locus YKL048C, strain ELM1, active compounds read low 0.944 | locus YKL067W, strain YNK1, active compounds read low 0.932 | locus YKL101W, strain HSL1, active compounds read low 0.921 | locus YKL193C, strain SDS22, active compounds read low 0.972 | locus YKL203C, strain TOR2, active compounds read low 1 | locus YLR133W, strain CKI1, active compounds read low 0.917 | locus YLR403W, strain SFP1, active compounds read low 0.933 | locus YML070W, strain DAK1, active compounds read low 0.93 | locus YMR001C, strain CDC5, active compounds read low 0.976 | locus YMR205C, strain PFK2 (second series), active compounds read low 0.942 | locus YMR277W, strain FCP1, active compounds read low 0.98 | locus YNL006W, strain LST8, active compounds read low 0.973 | locus YNL020C, strain ARK1, active compounds read low 0.925 | locus YNL161W, strain CBK1, active compounds read low 0.969 | locus YNL183C, strain NPR1, active compounds read low 0.971 | locus YNL207W, strain RIO2, active compounds read low 0.967 | locus YNL222W, strain SSU72, active compounds read low 0.974 | locus YNL307C, strain MCK1 (second series), active compounds read low 0.956 | locus YOL078W, strain AVO1, active compounds read low 0.966 | locus YOL136C, strain PFK27, active compounds read low 0.866 | locus YOR061W, strain CKA2, active compounds read low 0.943 | locus YOR119C, strain RIO1, active compounds read low 0.994 | locus YOR231W, strain MKK1, active compounds read low 0.927 | locus YOR329C, strain SCD5, active compounds read low 0.975 | locus YPL031C, strain PHO85, active compounds read low 0.96 | locus YPL153C, strain RAD53, active compounds read low 0.969 | locus YPL204W, strain HRR25, active compounds read low 0.906 | locus YPL209C, strain IPL1, active compounds read low 0.969 | locus YPL256C, strain CLN2, active compounds read low 0.965 | locus YPR025C, strain CCL1, active compounds read low 0.979 | locus YPR106W, strain ISR1, active compounds read low 0.97 | locus YPR111W, strain DBF20, active compounds read low 0.952 | strain NNK1, active compounds read low 0.966 | strain TSCII, active compounds read low 0.968
active: locus YLR113W, strain HOG1, active compounds read low 0.831
